Screens (PubChem)
Most compounds without a hit are left out; they make up all but 4.6% or so of the library.
tim10-1 inh: growth inhibitors of tim10-1 mutant yeast; 2.2% of 330,000 active; S. cerevisiae tim10-1 ts strain growth, BacTiter-Glo, 24 h; inhibition, % at 20 µM;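 active means inhibition of at least 40%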;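 further: mutant grown at 25 °C; 0% = DMSO wells with yeast and 100% = wells holding no yeast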
SKKanGAS inh: inhibitors of SKKanGAS S. pyogenes growth in kanamycin (SK-promoter or general growth effect) | BacTiter-Glo, 6 h | inhibition, % at 7.5 µM | AID 1662 | 1.3% of 300,000 active;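 active means mean replicate score, as percent of positive control median, at least 50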;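 further: strain carries kanamycin resistance gene driven by streptokinase promoter and grows in 40 µg/ml kanamycin; loss of luminescence reflects streptokinase promoter inhibition or plain growth inhibition; 0% = median of DMSO wells and 100% = positive control at its reference dose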
PfHsp90 yeast 2: growth inhibition of yeast expressing Plasmodium Hsp90. S. cerevisiae expressing PfHsp90, BacTiter-Glo ATP, 48 h; yeast lacking PDR1 and PDR3 efflux regulators. inhibition, % at 9.4 µM. 0.32% of 310,000 active. AID 504621;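 active means every replicate shows inhibition above about 80%, whatever the replicate mean, limit read from the data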;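 further: 0% = DMSO neutral controls and 100% = 20 µM radicicol positive controls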
TIM10 inh: TIM10 yeast growth inhibition. S. cerevisiae TIM10 strain growth, BacTiter-Glo luminescence, 24 h. inhibition, % at 10 µM. 1.4% of 330,000 active. AID 463195;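 active means inhibition of 40% or more at the single tested concentration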;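 further: wild-type TIM10 isogenic control strain grown at permissive 25 °C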
tim23-1 inh: growth inhibitors of tim23-1 mutant yeast; S. cerevisiae tim23-1 growth, BacTiter-Glo luminescence, 24 h; inhibition, % at 20 µM; 1.3% of 330,000 active; AID 463212;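 active means growth inhibition of the mutant yeast at or above 50%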;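 further: temperature-sensitive mutant grown at 25 °C; plate controls were DMSO-treated mutant yeast for no effect and medium wells lacking yeast for full effect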
NLRP3 yeast inh: NALP3 inhibition in yeast; Yeast reconstituted NLRP3/ASC/caspase-1, beta-gal luminescence, 24 h; inhibition, % at 10 µM; 0.39% of 330,000 active; AID 2825;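 active means inhibition of 50% or more; inactive means inhibition below 50%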;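 further: plate controls were induced DMSO wells for no effect and uninduced yeast grown without galactose for full effect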
An asterisk follows results filed as active; x = not tested or not shown.

SMILES	tim10-1 inh	SKKanGAS inh	PfHsp90 yeast 2	TIM10 inh	tim23-1 inh	NLRP3 yeast inh
Cc1ccc(/C=C2\Oc3cc(OCC(=O)NN)ccc3C2=O)o1	-5	4	16	7	28	5
O=C(Cc1csc(NC(=O)Nc2cccc(Cl)c2)n1)NCc1ccccn1	5	86*	x	3	21	23
COc1cc([N+](=O)[O-])cc(/C=N\NC(=O)C2COc3ccccc3O2)c1O (configuration not stated)	10	104*	-17	6	5	27
COc1ccc(C(=O)Nc2nc3ccccc3[nH]2)cc1OC	15	-6	-7	-3	1	9
O=S(=O)(Cc1ccc(Cl)cc1)NCc1ccc2c(c1)OCO2	14	-1	-22	11	27	25
COc1ccc(-c2cc(C(F)(F)F)nc(NCc3cccs3)n2)cc1	-37	74*	-3	-11	-4	15
COc1ccccc1Nc1nc(N)nc(CN2CCN(c3ccccc3F)CC2)n1	21	62*	-83	-3	12	10
Cc1c(C(=O)NNC(=O)c2ccccc2O)oc2ccc(Br)cc12	x	108*	-23	x	x	x
COc1ccc2oc(C(=O)Nc3nc4ccccc4[nH]3)c(C)c2c1	-24	78*	30	19	18	13
COc1ccc(CNC(=O)CN2C(=O)COc3ccc(S(=O)(=O)N4CCOCC4)cc32)cc1	15	-1	-3	-2	5	0
CC(=O)Nc1ccc(NC(=O)CSc2nnc3ccc(-c4cccnc4)nn23)cc1	3	3	11	-2	17	13
O=C1/C(=C\c2cc(Cl)c(O)c(Cl)c2)SC(=S)N1Cc1ccccc1	x	90*	-25	x	x	x
Cc1nc(N)sc1-c1csc(N(C)c2ccc(O)cc2)n1	26	64*	-1	11	13	7
O=C(CNC(=O)c1ccccc1F)Nc1ccccc1C(F)(F)F	0	0	0	-15	9	-3
CC(C)=CCC/C(C)=C/Cc1c(O)ccc(C(=O)/C=C/c2ccc(O)cc2)c1O	-60	106*	50	15	1	24
O=C(Nc1nc(-c2nc3ccccc3s2)cs1)C1COc2ccccc2O1 (configuration not stated)	5	76*	2	11	3	18
Cc1ccc(S(=O)(=O)N(C)CC(=O)Nc2nnc(CC(C)C)s2)cc1	-24	2	-76	-16	0	22
CCC(C)c1ccc(NC(=O)COc2c(F)c(F)c(C(F)(F)F)c(F)c2F)cc1 (configuration not stated)	35	67*	-12	14	24	-4
Cc1ccc(NNC(=O)C(O)(c2cccc(C(F)(F)F)c2)c2cccc(C(F)(F)F)c2)cc1	-16	29	-6	27	19	16
COc1ccc(CN2C(=O)c3ccccc3C(/C=N/OCc3ccc(Cl)cc3)C2=O)cc1 (configuration not stated)	19	97*	-16	7	33	20
COC(=O)C1(C(C[N+](=O)[O-])c2ccc(C)cc2)C(=O)NCC1c1ccco1 (configuration not stated)	5	64*	x	-11	-3	16
O=S(=O)(/N=C(/Nc1cccc2ccccc12)c1ccccc1)c1ccc(F)cc1	34	1	6	10	26	-3
S=C1NC[C@H](CC2CCCCC2)N1CCCCC1CCCCC1	20	76*	-3	-32	23	13
COc1ccc(CNC(=S)N/N=C(/C)c2ccccc2)cc1	35	-3	x	33	34	39
O=C(NC1=C(Nc2ccc(Cl)cc2)C(=O)c2ccccc2C1=O)c1ccccc1	9	42	-57	21	10	38
O=C(c1cccs1)N1N=C(c2ccccc2)CC1c1ccccc1 (configuration not stated)	-14	57*	-16	-13	42	-5
CC(CC(=O)Nc1ccccc1)NCCCN1CCCC1=O (configuration not stated)	0	0	5	-23	7	6
COc1cc(NC(=O)COC(=O)c2cnccn2)c(C)cc1[N+](=O)[O-]	-4	-3	29	-16	-4	6
